Screening results (PubChem)
HT1080 IDH1KD tx = kills HT-1080 cells with IDH1 knockdown. HT-1080 IDH1 knockdown viability, ATP luminescence, 48 h. Potency, µM (doses to about 46.1 µM), most hits filed as cytotoxic. 360,000 tested, 2% active. AID 686971
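CellTiter-Glo luminescence after 48 h compound exposure at 37 degrees C of IDH1-knockdown HT-1080 cells in 5% FBS RPMI. %Activity scaled between DMSO wells and cell-free media wells, with curves fitted and assigned curve classes.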
uPA generation = blocks generation of uPA at the cell surface; cell surface uPA generation assay, qHTS; Potency, µM (titrated, usually from 38.3 µM), actives largely listed as inhibitors; 330,000 tested, 0.31% active; active = well fitted inhibition curve with a large enough effect; inconclusive = small, poorly fitted or top-dose-only effect; inactive = no such curve, though single readings can be large or run the other way; tested in mouse RAW 264.7 cells; note: nearly all actives have a fitted effect of over 55% in size
IL1B secr inh = inhibitors of inflammasome signaling (IL-1 beta secretion); AID 743279; THP-1 LPS/ATP IL-1B secretion, AlphaLISA, 16 h; hits give low values; activity change, % at 57.5 µM; 360,000 tested, 4.7% active; in the data active = activity change below about -50%; inconclusive = mostly about -30% to -49%
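Secreted IL-1B measured by AlphaLISA bead assay after 16 h compound exposure of THP-1 cells; compounds (final up to 57.5 uM) added 1 h before LPS (250 ng/mL) and ATP (1.25 mM) stimulation; lower signal means less secretion.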
HT1080-NT tox = kills 2HG-producing HT-1080-NT fibrosarcoma cells | HT-1080-NT fibrosarcoma viability, CellTiter-Glo ATP luminescence, 48 h | Potency, µM (series often up to 46.1 µM), usual class: cytotoxic | 360,000 tested, 1.6% active | AID 686970;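 note: NT is the 2HG producing partner of a matched IDH1 knockdown line; nearly all actives have a fitted effect of over 55% in size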
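Compounds were tested in concentration-response format on HT-1080-NT cells for 48 hours at 37 degrees C. Cell viability came from CellTiter-Glo luminescence; curves were classified by r2, response magnitude and activity.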
DT40 TDP1 no CPT = qHTS for Inhibitors of human tyrosyl-DNA phosphodiesterase 1 (TDP1): qHTS in cells in absence of CPT. DT40 Tdp1-/- hTDP1 cells, no CPT, ATP luminescence, 48 h. Potency, µM (titrated, usually from 46.2 µM), actives largely listed as inhibitors. 420,000 tested, 15% active; note: nearly all actives have a fitted effect of over 55% in size
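Chicken DT40 Tdp1-/- cells stably complemented with human TDP1 were seeded at 400 cells/well with DMSO in place of 20 nM camptothecin. After compound pinning, cells grew at least 48 hr at 37 °C; viability read by CellTiter-Glo luminescence.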
DT40 TDP1 CPT = DT40-hTDP1 cell growth loss with CPT; chicken DT40 Tdp1-/-;hTDP1 cells + 20 nM CPT, ATP luminescence, 48 h; Potency, µM (doses to about 46.2 µM), usual class: inhibitors; 420,000 tested, 12% active; AID 686979; note: nearly all actives have a fitted effect of over 55% in size
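Chicken DT40 Tdp1-/- cells stably complemented with human TDP1 were seeded at 400 cells/well in medium containing 20 nM camptothecin, exposed to pin-transferred compounds, and grown at 37 °C for at least 48 hr. Viability was read as ATP luminescence.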
A number is an active result; n = inactive; u = inconclusive; x = not tested or not shown. An excerpt weighted towards active compounds, which were near 19% of everything screened. Unless noted, calls come from the whole dose curve; as a rule, active = well fitted curve in the direction sought with a large enough effect; inconclusive = small, poorly fitted or top-dose-only effect, or another doubt; inactive = no such curve, though single readings can be large; an effect the other way counts as inactive or inconclusive.

SMILES	HT1080 IDH1KD tx	uPA generation	IL1B secr inh	HT1080-NT tox	DT40 TDP1 no CPT	DT40 TDP1 CPT
CN(Cc1ccccc1)C(=O)c1[nH]cnc1C(=O)Nc1ccc(Cl)cc1	n	u	n	u	23.1µM	u
CCCCOc1ccc(CC(=O)N(C)OC)cc1	x	x	x	x	n	n
CC[C@@H](C)C(C(=O)N1CCN(C(=O)OC(C)(C)C)CC1)n1cc(-c2cn([C@@H](C)C(=O)N3CCN(C(=O)OC(C)(C)C)CC3)nn2)nn1 (some centres not stated)	n	n	n	n	u	n
Cc1cc(C(=O)CSc2nnc(N)s2)c(C)n1CCc1ccc(F)cc1	n	n	n	n	n	u
C/C(=N\NC(=O)CNc1ccccc1)c1ccccc1	n	n	n	n	n	n
O=C(COC(=O)c1ccccc1Cc1ccccc1)NC1CCS(=O)(=O)C1 (configuration not stated)	n	n	n	n	n	n
CC(C)C(=O)NC(=S)/C=C1/N(C)c2ccccc2C1(C)C	u	n	n	n	8.2µM	18.4µM
Cc1noc(C)c1NC(=O)N(C)C[C@@H]1Oc2ccc(NC(=O)C3CCCCC3)cc2C(=O)N([C@@H](C)CO)C[C@H]1C	n	n	n	n	n	n
Cc1cc(C(=S)N2CCOCC2)c(C)n1-c1ccc(Cl)cc1	n	n	n	n	21µM	21µM
Cc1ccccc1Cn1c2ccccc2c2cnn(CC(=O)N3CCN(c4ccccc4)CC3)c(=O)c21	n	n	n	n	u	u
COCCn1c(Cc2ccccc2)nnc1SCc1nc2ccccc2c(=O)[nH]1	n	n	n	n	16.4µM	u
CC(=O)N1CCc2cc(S(=O)(=O)C(C)CC(=O)NCc3ccco3)ccc21 (configuration not stated)	n	x	n	n	n	n
CC(c1nc2ccccc2n1Cc1ccccc1)N1CCCCC1 (configuration not stated)	n	n	n	n	18µM	16µM
N#C/C(=C\c1c(Oc2ccccc2F)nc2ccccn2c1=O)C(=O)NC1CCS(=O)(=O)C1 (configuration not stated)	n	n	u	n	u	n
CC(C)(Cc1nc2ccccc2[nH]1)c1nc2ccccc2[nH]1	n	x	n	n	n	u
COC(=O)c1ccc(-c2c(-c3ccccc3)ncc3cc(F)ccc23)cc1	n	n	n	n	26µM	13µM
CN(C)c1ccc2nc3ccc(=O)cc-3sc2c1	u	x	n	u	1.64µM	1.64µM
O=c1[nH]c(=S)[nH]c2c1C(c1ccc(Cl)cc1)OC(CCc1ccccc1)C2 (configuration not stated)	n	x	n	n	u	u
CC(=O)N1CCC(N(C(=O)Nc2ccc(C)c(F)c2)C(C)C)CC1	x	x	x	x	n	n
CC(C)CCNc1nc(N)c([N+](=O)[O-])c(N2CCCCCC2)n1	u	n	n	u	16.4µM	u
O=S(=O)(c1ccc(Cl)cc1)N1CCN(c2ccccn2)CC1	n	n	n	n	n	n
COc1cccc(CNC(=O)c2oc3c(c2C)-c2nn(Cc4cccc(Cl)c4)cc2CC3)c1OC	x	x	x	x	21µM	16µM
CN1CCN(C(CNC(=O)c2cccc(F)c2)c2ccc3c(c2)OCO3)CC1 (configuration not stated)	x	x	x	x	n	n
Cn1cc(C(=O)NS(=O)(=O)Nc2ccc(Br)cc2)c2ccccc21	n	u	n	n	n	n
CCc1nc2ccccc2n1CCCCOc1cccc(C)c1	x	x	x	x	23µM	u
SMILES	HT1080 IDH1KD tx	uPA generation	IL1B secr inh	HT1080-NT tox	DT40 TDP1 no CPT	DT40 TDP1 CPT
O=C(c1nn2c(C(F)(F)F)cc(-c3ccccc3)nc2c1Cl)N1CCN2CCCC2C1 (configuration not stated)	n	n	-64	n	u	21µM
Cc1cc(C)c(Cn2c3ccccc3c3cnn(CC(=O)NCCC4=CCCCC4)c(=O)c32)c(C)c1	x	x	x	x	16µM	21µM
Cc1ccc(CN2C(=O)c3oc4ccc(C)cc4c(=O)c3C2c2ccc(O)cc2)cc1 (configuration not stated)	x	x	x	x	u	16µM
CCc1ccc(S(=O)(=O)Nc2ccc3c(c2)n(C)c(=O)c(=O)n3C)cc1	x	x	x	x	15µM	u
COc1ccccc1NC(=O)c1ccccc1NS(C)(=O)=O	n	n	n	n	15µM	u
COc1cccc(CNC(=O)COC(=O)c2nc(Cl)c(Cl)c(Cl)c2Cl)c1	n	n	-100.6	u	u	0.0082µM
